# Data as given in PubChem BioAssay (NCATS).
# Values joined by “and” are separate entries in the source; they are usually repeats but may differ in a detail not shown here. Equal values may be shown once. Results filed as inconclusive are left out. Where a call stands in place of a potency, no number is given. The source holds several records for some structures; these can differ, active in one and inactive in another. Active and inactive are the calls of the source. Unless noted, calls come from the whole dose curve; as a rule, active = well fitted curve in the direction sought with a large enough effect; inconclusive = small, poorly fitted or top-dose-only effect, or another doubt; inactive = no such curve, though single readings can be large; an effect the other way counts as inactive or inconclusive.
# Key:
# [1] = qHTS assay to identify small molecule inhibitors of chordoma cells - UCH-1 (AID 1259355); note: nearly all actives have a fitted effect of over 55% in size; note: potency is the fitted concentration of half-maximal effect; series mostly up to about 46 µM
# Method in brief: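 800 cells/well, overnight attach; compounds pinned at 15 concs, then auranofin/camptothecin/doxorubicin/rubitecan/topotecan combo added; 48hr 37 C, 5% CO2; CellTiter-Glo, 30min RT, luminescence.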
# [2] = P-glycoprotein substrates identified in KB-8-5-11 adenocarcinoma cell line, qHTS therapeutic library screen (AID 1346987); note: nearly all actives have a fitted effect of over 65% in size; note: potency is the fitted concentration of half-maximal effect
# Method in brief: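 Luminescence from CellTiter-Glo, read 5 min after addition, quantified survival of KB-8-5-11 (P-gp-overexpressing) cells exposed to compounds for 72 h. AC50 was derived from concentration-response curves.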
# [3] = qHTS assay to identify small molecule inhibitors of chordoma cells - UCH-2 (AID 1259356); note: potency is the fitted concentration of half-maximal effect
# [4] = Natriuretic polypeptide receptor (hNpr1) antagonism - Pilot counterscreen GloSensor control cell line (AID 1347045; calls by dose curve; note: series mostly up to about 38 µM)
# Method in brief: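 Cells were first seeded and incubated overnight at 37C, then loaded with 2% GloSensor substrate for 2 h. Compounds were added for 30 min at room temperature, followed by a baseline read, 50 uM SNP and a final read after 20 min.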
# [5] = target: Atrial natriuretic peptide receptor 1 (Homo sapiens) (UniProt P16066); assay: Natriuretic polypeptide receptor (hNpr1) antagonism - Pilot screen (AID 1347049; calls by dose curve;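 note: HEK293 cells with hNpr1 and GloSensor cGMP luciferase stimulated by 0.1 nM hNppA; agonist-evoked cGMP luminescence read 20 min after hNppA addition; series mostly up to about 58 µM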)
# Sequence of Atrial natriuretic peptide receptor 1 (Homo sapiens) (P16066 whole entry, looked up): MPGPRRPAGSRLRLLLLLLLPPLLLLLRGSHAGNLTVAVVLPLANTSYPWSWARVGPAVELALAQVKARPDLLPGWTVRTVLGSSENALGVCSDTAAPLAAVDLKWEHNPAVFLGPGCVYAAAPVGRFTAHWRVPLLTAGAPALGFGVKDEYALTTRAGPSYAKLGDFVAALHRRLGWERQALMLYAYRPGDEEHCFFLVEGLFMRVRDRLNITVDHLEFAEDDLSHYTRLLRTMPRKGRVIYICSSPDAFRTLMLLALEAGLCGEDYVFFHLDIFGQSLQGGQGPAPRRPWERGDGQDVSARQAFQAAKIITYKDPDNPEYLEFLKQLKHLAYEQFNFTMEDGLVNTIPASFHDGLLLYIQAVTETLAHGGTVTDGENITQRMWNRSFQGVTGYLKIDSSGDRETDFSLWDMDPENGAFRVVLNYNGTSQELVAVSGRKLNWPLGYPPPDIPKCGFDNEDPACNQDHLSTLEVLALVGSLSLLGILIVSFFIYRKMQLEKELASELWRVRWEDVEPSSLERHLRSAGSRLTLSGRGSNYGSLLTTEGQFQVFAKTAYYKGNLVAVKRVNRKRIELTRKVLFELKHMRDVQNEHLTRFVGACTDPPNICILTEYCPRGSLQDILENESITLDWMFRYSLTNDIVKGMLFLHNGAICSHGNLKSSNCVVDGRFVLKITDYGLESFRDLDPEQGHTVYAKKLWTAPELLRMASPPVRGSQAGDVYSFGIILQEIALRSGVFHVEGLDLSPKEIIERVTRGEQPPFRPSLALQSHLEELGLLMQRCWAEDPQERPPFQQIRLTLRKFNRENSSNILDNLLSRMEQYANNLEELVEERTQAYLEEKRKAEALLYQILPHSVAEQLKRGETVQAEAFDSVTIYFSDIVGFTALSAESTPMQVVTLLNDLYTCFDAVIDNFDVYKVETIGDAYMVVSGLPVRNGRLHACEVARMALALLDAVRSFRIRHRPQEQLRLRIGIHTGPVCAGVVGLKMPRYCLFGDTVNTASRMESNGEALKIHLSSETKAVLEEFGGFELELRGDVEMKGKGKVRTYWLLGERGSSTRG
# Method in brief: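 Receptor antagonism read as cGMP-dependent luminescence in hNpr1/pGS-40F HEK293 cells: pre-read after 30 min compound exposure, post-read 20 min after hNppA agonist at 0.1 nM final, all at room temperature, protected from light; A-71915 titration as control.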
# [6] = target: Atrial natriuretic peptide receptor 2 (Homo sapiens) (UniProt P20594); assay: Natriuretic polypeptide receptor (hNpr2) antagonism - Pilot subtype selectivity assay (AID 1347050; calls by dose curve)
# Sequence of Atrial natriuretic peptide receptor 2 (Homo sapiens) (P20594 whole entry, looked up): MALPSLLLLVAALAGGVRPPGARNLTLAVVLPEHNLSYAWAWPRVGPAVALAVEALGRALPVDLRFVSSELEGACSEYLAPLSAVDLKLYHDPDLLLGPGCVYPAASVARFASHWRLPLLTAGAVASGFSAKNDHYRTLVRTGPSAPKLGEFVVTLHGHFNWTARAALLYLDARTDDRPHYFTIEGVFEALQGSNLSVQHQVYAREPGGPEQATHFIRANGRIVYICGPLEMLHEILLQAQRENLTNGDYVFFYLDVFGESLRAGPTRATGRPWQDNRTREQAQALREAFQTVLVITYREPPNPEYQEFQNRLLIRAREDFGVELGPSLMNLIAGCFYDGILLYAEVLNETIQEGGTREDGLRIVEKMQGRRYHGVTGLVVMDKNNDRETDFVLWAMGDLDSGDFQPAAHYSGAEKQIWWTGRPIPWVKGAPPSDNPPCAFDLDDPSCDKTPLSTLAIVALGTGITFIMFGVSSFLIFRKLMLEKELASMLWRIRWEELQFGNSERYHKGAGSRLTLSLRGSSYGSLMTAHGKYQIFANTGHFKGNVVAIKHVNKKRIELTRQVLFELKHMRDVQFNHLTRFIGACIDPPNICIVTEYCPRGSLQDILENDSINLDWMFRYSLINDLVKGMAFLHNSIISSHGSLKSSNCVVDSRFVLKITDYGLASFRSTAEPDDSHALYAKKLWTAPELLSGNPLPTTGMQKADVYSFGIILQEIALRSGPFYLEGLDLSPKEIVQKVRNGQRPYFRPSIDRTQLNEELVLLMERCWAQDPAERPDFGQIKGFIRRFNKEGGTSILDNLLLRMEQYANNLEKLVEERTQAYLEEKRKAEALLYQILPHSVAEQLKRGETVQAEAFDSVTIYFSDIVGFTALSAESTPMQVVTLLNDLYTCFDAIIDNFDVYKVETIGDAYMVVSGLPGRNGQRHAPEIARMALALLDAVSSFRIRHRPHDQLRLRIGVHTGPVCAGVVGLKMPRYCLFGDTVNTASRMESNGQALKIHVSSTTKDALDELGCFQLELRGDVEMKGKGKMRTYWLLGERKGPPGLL
# Method in brief: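 Antagonist mode: compounds (LOPAC1280, seven 1:5 dilutions) added 30 min before 1 nM hNppC stimulation of hNpr2-HEK293 cGMP-sensor cells; luminescence read before and 20 min after agonist at ambient temperature.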
smiles,measurement,setting,value
COC(COC(N)=O)C1=C(N2CC2)C(=O)C(C)=C(N2CC2)C1=O (stereo unspecified),Potency,[1],2.24 µM (active)
same,Potency,[2],6.51 µM (active)
CCCCCl,Potency,[1],inactive
same,Potency,[2],inactive
C[C@@H]([C@H](O)c1ccccc1)N(C)C,Potency,[1],inactive
same,Potency,[3],inactive
same,Potency,[2],inactive
CCOP(=O)(OCC)O/C(=C/Cl)c1ccc(Cl)cc1Cl,Potency,[3],inactive
same,Potency,[2],10.3 µM (active)
O=CC=O,Potency,[3],inactive
same,Potency,[2],inactive
CC(C)[C@@]1(NC(=O)[C@@H]2C[C@@H]3c4cccc5[nH]cc(c45)C[C@H]3N(C)C2)O[C@@]2(O)[C@@H]3CCCN3C(=O)[C@H](Cc3ccccc3)N2C1=O,Potency,[1],inactive
same,Potency,[3],inactive
same,Potency,[2],inactive
same,Potency,[4],inactive
same,Potency,[5],inactive
same,Potency,[6],inactive
FC(F)OC(F)(F)C(F)Cl (stereo unspecified),Potency,[3],inactive
same,Potency,[2],inactive
OC[C@@H](O)[C@H]1O[C@@H]2O[C@@H](C(Cl)(Cl)Cl)O[C@@H]2[C@H]1O,Potency,[1],inactive
same,Potency,[3],inactive
same,Potency,[2],inactive
N#CC(C#N)=Cc1cc(O)c(O)c(O)c1,Potency,[1],inactive
same,Potency,[2],inactive
CCON=O,Potency,[1],inactive
same,Potency,[3],inactive
same,Potency,[2],inactive
C[C@H]1CC[C@@H]2[C@@H](C)[C@H]3[C@H](C[C@H]4[C@@H]5CC=C6CC(O[C@@H]7O[C@H](CO)[C@H](O)[C@H](O[C@@H]8O[C@H](CO)[C@@H](O)[C@H](O)[C@H]8O)[C@H]7O[C@H]7O[C@@H](C)[C@H](O)[C@@H](O)[C@H]7O)CC[C@]6(C)[C@H]5CC[C@]34C)N2C1 (stereo partly specified),Potency,[3],inactive
O=C1C[C@@H]2OCC=C3CN4CC[C@]56c7ccccc7N1[C@H]5[C@H]2[C@H]3C[C@H]46 (tested in a mixture with another compound),Potency,[3],inactive
same,Potency,[2],inactive
CCCCCc1cc(O)c2c(c1)OC(C)(C)[C@@H]1CCC(C)=C[C@@H]21,Potency,[3],inactive
C[CH2][Hg][S]c1ccccc1C(=O)O,Potency,[1],3.16 µM (active)
same,Potency,[3],3.66 µM (active)
same,Potency,[2],2.31 µM (active)
[O]=[Cr](=[O])([OH])[O][Cr](=[O])(=[O])[OH],Potency,[1],2.24 µM (active) and 4.47 µM (active)
same,Potency,[2],23.1 µM (active) and inactive
C=CCN1CC[C@]23c4c5ccc(O)c4O[C@H]2[C@@H](O)C=C[C@H]3[C@H]1C5,Potency,[1],inactive
same,Potency,[3],inactive
same,Potency,[2],inactive
C[C@@H](Cc1ccccc1)NCCC(c1ccccc1)c1ccccc1,Potency,[3],inactive
OC(c1ccccc1)(c1ccccc1)C1CN2CCC1CC2 (stereo unspecified),Potency,[1],inactive
same,Potency,[3],inactive
same,Potency,[2],inactive
CC(Cc1ccccc1)NC=O (stereo unspecified),Potency,[1],inactive
same,Potency,[3],inactive
same,Potency,[2],inactive
O=c1c2ccccc2[se]n1-c1ccccc1,Potency,[3],inactive
Oc1cccc[c]1[Hg][Cl],Potency,[1],15.8 µM [with auranofin plus four topoisomerase inhibitors] (active)
same,Potency,[3],13 µM (active)
same,Potency,[2],5.17 µM (active)
Clc1ccc(Cl)cc1,Potency,[3],inactive
same,Potency,[2],inactive
O=C1CCCCC1CN1CCCCC1 (stereo unspecified),Potency,[1],inactive
same,Potency,[3],inactive
same,Potency,[2],inactive
C=C[C@H]1CN2CC[C@H]1C[C@@H]2[C@@H](O)c1ccnc2ccccc12,Potency,[3],inactive
CCCC(=O)OC(C(Cl)(Cl)Cl)P(=O)(OC)OC (stereo unspecified),Potency,[3],inactive
same,Potency,[2],inactive
CCN1C[C@]2(COC)[C@H](O)C[C@H](OC)[C@@]34[C@@H]5C[C@@]6(O)[C@H](OC(=O)c7ccccc7)[C@@H]5[C@@](OC(C)=O)([C@@H]([C@H](OC)[C@H]23)[C@@H]14)[C@@H](O)[C@@H]6OC,Potency,[1],inactive
same,Potency,[2],inactive
[H+].[H+].[Hg+2].[O-]B([O-])[O-].[c-]1ccccc1,Potency,[3],13 µM (active)
same,Potency,[2],1.3 µM (active)
CN(C)[C@H](Cc1ccccc1)c1ccccc1,Potency,[1],inactive
same,Potency,[3],inactive
same,Potency,[2],inactive
ClC1C(Cl)C(Cl)C(Cl)C(Cl)C1Cl (stereo unspecified),Potency,[1],inactive
same,Potency,[3],inactive
same,Potency,[2],inactive
O=P(O)(O)C(Cl)(Cl)P(=O)(O)O,Potency,[1],inactive
same,Potency,[3],inactive
same,Potency,[2],inactive
CCNC1(c2cccs2)CCCCC1=O (stereo unspecified),Potency,[1],inactive
same,Potency,[3],inactive
same,Potency,[2],inactive
[Cl-].[Cl-].[Hg+2],Potency,[3],inactive
same,Potency,[2],3.66 µM (active)
CCNC(C)Cc1cccc(C(F)(F)F)c1 (stereo unspecified),Potency,[3],inactive
same,Potency,[2],inactive
CC(N)Cc1ccc(O)cc1 (stereo unspecified),Potency,[3],inactive
same,Potency,[2],inactive
CCOc1ccc2c3c1O[C@H]1[C@@H](O)C=C[C@H]4[C@@H](C2)N(C)CC[C@@]341,Potency,[3],inactive
same,Potency,[2],inactive
C[N+]1([O-])[C@@H]2CC[C@H]1CC(OC(=O)C(CO)c1ccccc1)C2 (stereo partly specified),Potency,[3],inactive
same,Potency,[2],inactive
O=[N+]([O-])C(Br)(CO)CO,Potency,[3],inactive
same,Potency,[2],inactive
